Outcome and AC50 data for 35 compounds are collected here from PubChem BioAssay (EPA / NIEHS).

Inconclusive results are not listed. The source made the active and inactive calls. The calls were made as follows: active = hit-call score of the fitted dose curve at least 0.9, where 1 is the maximum; inconclusive = response in the unintended direction; inactive = score below 0.9.

One test can be described thus: CCTE_Simmons_CellTiterGLO_HEK293T: Viability Assessment in CCTE's Assays for Thyroperoxidase (TPO) Inhibition, Simmons Lab (AID 2283665).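 As to AC50: cells exposed to compound for 24 h before readout; actives reduce ATP signal below DMSO vehicle meaning cytotoxicity.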 In a few lines:
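Cytotoxicity counter-screen: human HEK293T cells in low-serum (1% FBS) medium receive test chemical, 5 nM to 87.5 uM final, for 24 h; ATP is quantified by luciferase luminescence.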
`NNC(=O)c1ccncc1`: the call was inactive.

Turning to `COS(C)(=O)=O`, the compound was classed as inactive.

With `CCn1nc(C)c2c1C(=O)NCC(c1ccc(O)cc1)=N2`, the outcome was inactive.

As to `CCCCCCCCCCCCCCCCOS(=O)(=O)O`, the AC50 was 26.7 µM (active).

In the case of `Cc1cccc(O)c1C`, the compound was called inactive.

For `O=C(NO)C1(NS(=O)(=O)c2ccc(Oc3ccc(F)cc3)cc2)CCOCC1`, the compound was called inactive.

As to `CCc1ccc(O)c(C(C)(C)C)c1`, the AC50 is 12.6 µM (active).

Consider `Cc1ccc(S(=O)(=O)NC(=O)NN2CCCCCC2)cc1`, for which the compound was called inactive.

On to `NC(=O)N(O)[C@@H]1COc2cc(OCc3ccccc3)ccc21`, for which the call was inactive.

For the compound `C=CCc1cc(S(=O)(=O)c2ccc(O)c(CC=C)c2)ccc1O`, the AC50 is 79.5 µM (active).

As to `c1ccc2cc3ccccc3cc2c1`, the call was inactive.

In the case of `Cn1cc[nH]c1=S`, the result was inactive.

For `C[C@@H](Oc1ccc(CNC(=O)c2cccnc2Oc2ccc3c(c2)OCO3)c(F)c1)C(=O)O`, the call was inactive.

Another test can be described thus: Tanguay_ZF_120hpf_TR_legacy: (Legacy) Oregon State University Tanguay Lab 120 Hour Post-fertilization zebrafish Assay for Touch Response (AID 2283667). In a few lines:
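Tropical 5D wild-type zebrafish embryos statically exposed to 120 hpf at 28°C, sealed and dark-covered, 0.64% DMSO final; touch response scored as present/absent by brightfield microscopy at 120 hpf. Trimethyltin chloride 5 uM positive control; dead embryos not scored.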
As to `CCCCCCCC1CCC(=O)O1` (stereo unspecified), the compound was classed as inactive.

With `O=C1CN(N=Cc2ccc([N+](=O)[O-])o2)C(=O)N1`, the outcome was inactive.

As for `NNC(=O)c1ccncc1`, the compound was classed as inactive.

Consider `c1ccc(C(O[C@@H]2CCCN(CCc3ccc4c(c3)OCO4)C2)c2ccccc2)cc1`, for which the AC50 is 53.6 µM (active).

As for `COS(C)(=O)=O`, the compound was classed as inactive.

Take `O=C(O)c1cccc(C[C@@H]2COc3ccc(OCc4nc5cc(F)ccc5s4)cc3[C@@H]2O)c1`: the outcome was inactive.

In the case of `CCn1nc(C)c2c1C(=O)NCC(c1ccc(O)cc1)=N2`, the call was inactive.

Consider `CCCCCCCCCCCCCCCCOS(=O)(=O)O`, for which the outcome was inactive.

In the case of `O=C(NO)C1(NS(=O)(=O)c2ccc(Oc3ccc(F)cc3)cc2)CCOCC1`, the call was inactive.

In the case of `Cc1ncc([C@@H](CCCCCCc2ccc3c(n2)NCCC3)CC(=O)O)cn1`, the compound was classed as inactive.

Regarding `CCc1ccc(O)c(C(C)(C)C)c1`, the compound was called inactive.

For `O=C(O)[C@H](O)[C@@H](O)C(=O)O`, the call was inactive.

Turning to `CC(C)C(=O)Nc1ccc([N+](=O)[O-])c(C(F)(F)F)c1`, the result was inactive.

Take `Cc1nc(-c2ccccn2)ncc1C(=O)Nn1cc(C)c2cc(F)ccc21`: the compound was called inactive.

As for `CCCCN1C(=O)[C@@H]([C@H](O)C2CCCCC2)NC(=O)C12CCN(Cc1ccc(Oc3ccc(C(=O)O)cc3)cc1)CC2`, the compound was called inactive.

Take `O=c1[nH]cnc2c1ncn2[C@H]1CC[C@@H](CO)O1`: the call was inactive.

Regarding `Cc1ccc(S(=O)(=O)NC(=O)NN2CCCCCC2)cc1`, the outcome was inactive.

For `CCCCOC(=O)c1ccccc1`, the call was inactive.

Consider `NC(=O)N(O)[C@@H]1COc2cc(OCc3ccccc3)ccc21`, for which the result was inactive.

As to `CCCC(CCC)C(=O)O`, the compound was called inactive.

In the case of `COc1cc(C(C)C)c2c(c1)S(=O)(=O)N(COc1cc(=O)n3cccc(OCCN4CCCCC4)c3n1)C2=O`, the outcome was inactive.

With `CCN(CC)C(=S)SSC(=S)N(CC)CC`, the half-maximal activity concentration (AC50) was 2.17 µM (active).

As for `COc1cc2c(c(OC)c1OC)-c1ccc(OC)c(=O)cc1[C@@H](NC(C)=O)CC2`, the AC50 is 13.3 µM (active).

On to `CC[C@H](C)C(=O)O[C@H]1C[C@H](O)C=C2C=C[C@H](C)[C@H](CC[C@@H](O)C[C@@H](O)CC(=O)O)[C@H]21`, for which the outcome was inactive.

Regarding `CC(C)c1nnc2ccc(-c3ocnc3-c3cc(F)ccc3F)cn12`, the result was inactive.

`C=CCc1cc(S(=O)(=O)c2ccc(O)c(CC=C)c2)ccc1O`: the call was inactive.

Take `c1ccc2cc3ccccc3cc2c1`: the result was inactive.

In the case of `OCc1ccccc1`, the result was inactive.

On to `CCCCC(CC)C(=O)OCCOCCOCCOC(=O)C(CC)CCCC` (stereo unspecified), for which the compound was classed as inactive.

With `Nc1ccn([C@@H]2O[C@H](CO)[C@@H](O)[C@@H]2O)c(=O)n1`, the result was inactive.

As to `OCC(CO)(CO)CO`, the outcome was inactive.

Take `C[C@@H](Oc1ccc(CNC(=O)c2cccnc2Oc2ccc3c(c2)OCO3)c(F)c1)C(=O)O`: the call was inactive.

As to `CCCc1ccccc1`, the result was inactive.

Usually AC50 stands for the concentration giving half of the maximal activity seen.
